{"source": "PubChem BioAssay AID1689", "about": "(NMMLSC, 2009)", "note": "Measured potencies and affinities stand elsewhere. Values without a mark were called inactive.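 The calls were made as follows: active = curve fits scoring over 52 on a 0 to 100 blend rewarding potency under 10 µM and span over 20%; inactive = the rest.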"}
{"target": "ATP-dependent translocase ABCB1 (Homo sapiens) (UniProt P08183)", "sequence (P08183 whole entry, looked up)": "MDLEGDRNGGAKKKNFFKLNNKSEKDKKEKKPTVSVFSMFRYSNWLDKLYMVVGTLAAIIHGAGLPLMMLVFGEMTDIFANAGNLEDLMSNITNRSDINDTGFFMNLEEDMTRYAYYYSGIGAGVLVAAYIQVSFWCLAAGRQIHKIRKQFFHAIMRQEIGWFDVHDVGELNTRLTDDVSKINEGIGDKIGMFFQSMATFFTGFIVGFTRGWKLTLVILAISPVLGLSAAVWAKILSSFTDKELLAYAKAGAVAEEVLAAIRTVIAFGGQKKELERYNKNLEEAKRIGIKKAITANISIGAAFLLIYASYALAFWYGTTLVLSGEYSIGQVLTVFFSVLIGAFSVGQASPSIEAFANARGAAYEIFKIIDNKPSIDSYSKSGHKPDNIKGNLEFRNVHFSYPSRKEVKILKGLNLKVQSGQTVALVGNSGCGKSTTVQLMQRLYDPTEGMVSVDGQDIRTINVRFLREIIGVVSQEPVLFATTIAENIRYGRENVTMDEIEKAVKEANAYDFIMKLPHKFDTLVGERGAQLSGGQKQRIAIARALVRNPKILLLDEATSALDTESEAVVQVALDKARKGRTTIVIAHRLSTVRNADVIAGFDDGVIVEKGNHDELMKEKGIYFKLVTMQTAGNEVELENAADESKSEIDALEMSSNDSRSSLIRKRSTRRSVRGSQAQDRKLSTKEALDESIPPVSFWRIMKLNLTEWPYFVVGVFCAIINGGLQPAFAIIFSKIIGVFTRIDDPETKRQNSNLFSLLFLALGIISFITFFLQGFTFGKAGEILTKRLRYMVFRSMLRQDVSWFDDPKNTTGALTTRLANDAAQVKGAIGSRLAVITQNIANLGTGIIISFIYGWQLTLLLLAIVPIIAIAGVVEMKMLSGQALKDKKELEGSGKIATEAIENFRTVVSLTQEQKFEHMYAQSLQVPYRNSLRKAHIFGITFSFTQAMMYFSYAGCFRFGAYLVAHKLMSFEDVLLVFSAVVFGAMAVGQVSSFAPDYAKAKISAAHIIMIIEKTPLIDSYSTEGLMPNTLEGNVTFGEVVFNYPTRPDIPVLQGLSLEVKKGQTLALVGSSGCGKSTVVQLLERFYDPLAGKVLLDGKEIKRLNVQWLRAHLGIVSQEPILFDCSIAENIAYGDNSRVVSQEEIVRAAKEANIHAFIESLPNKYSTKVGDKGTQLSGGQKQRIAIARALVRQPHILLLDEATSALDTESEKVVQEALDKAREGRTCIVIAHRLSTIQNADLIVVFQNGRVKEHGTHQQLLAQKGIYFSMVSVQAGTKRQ", "assay": "inhibition of P-gp mediated JC-1 efflux – Jurkat-DNR cells, flow cytometry, dose response (AID 1689)", "details": "series mostly up to 66.6 µM; inhibition: at the top concentration"}
{"smiles": "COc1cc(C(=O)Nc2ccc(S(=O)(=O)NC(C)C)cc2)cc(OC)c1OC", "inhibition": "3.51%"}
{"smiles": "Cc1cc(C)c(C#N)c(SCc2c(F)cccc2[N+](=O)[O-])n1", "inhibition": "14.2%"}
{"smiles": "CNc1nc2cc([N+](=O)[O-])c([N+](=O)[O-])cc2nc1NC", "inhibition": "10.5%"}
{"smiles": "CCCCN1/C(=C/c2ccc3ccccc3[n+]2CC)Sc2ccccc21", "inhibition": "7.55%"}
{"smiles": "CC1=NN(c2ccc([N+](=O)[O-])cc2)C(=O)/C1=C/N(C)C", "inhibition": "27.7%"}
{"smiles": "CN(C)c1ccc(/C=C2\\SC(=S)N(Nc3ncc(C(F)(F)F)cc3Cl)C2=O)cc1", "inhibition": "42%"}
{"smiles": "COc1ccccc1Nc1nc2nonc2nc1N1CCCCC1C", "note": "(stereo not drawn)", "inhibition": "5.44%"}
{"smiles": "CC(=O)Nc1ccc(Nc2ccc(S(=O)(=O)C(F)(F)F)cc2[N+](=O)[O-])cc1", "inhibition": "15.1%"}
{"smiles": "N#CC(C#N)=C1C=C2C=C(N3CCCCCC3)CCC2CC1", "note": "(stereo not drawn)", "inhibition": "-21.8%"}
{"smiles": "CN1CCN(C2=CC3=CC(=C(C#N)C#N)CCC3CC2)CC1", "note": "(stereo not drawn)", "inhibition": "44.9%"}
{"smiles": "COC(=O)c1cc(NC(=O)c2ccccc2)c(=O)oc1/C=C/Nc1ccc(Oc2ccccc2)cc1", "inhibition": "-244%"}
{"smiles": "COC(=O)c1ccc(C(C(=O)NC2CCCCC2)N(Cc2ccccc2)C(=O)Cc2cccs2)cc1", "note": "(stereo not drawn)", "inhibition": "35.9%"}
{"smiles": "CCN(CC)C1=CC2=CC(=C(C#N)C#N)CCC2CC1", "note": "(stereo not drawn)", "inhibition": "98.6%"}
{"smiles": "O=[N+]([O-])c1ccc(Nc2nc(Cl)nc(NCCO)n2)cc1", "inhibition": "9.77%"}
{"smiles": "COc1ccc2cc(C(=O)OC(C)C)sc(=O)c2c1OC", "inhibition": "12.8%"}
{"smiles": "COc1ccc(CCNC(=O)COC(=O)/C=C/c2ccc(OC)c(OC)c2)cc1", "inhibition": "-20.9%"}
{"smiles": "CCCCN(C)C1=CC2=CC(=C(C#N)C#N)CCC2CC1", "note": "(stereo not drawn)", "inhibition": "29.7%"}
{"smiles": "CCOC(=O)c1sc2cc([N+](=O)[O-])cc(SCC(C)C)c2c1N", "inhibition": "56.3% [at 2.47 µM]"}
{"smiles": "CCOc1ccccc1NC(=O)C(OC(=O)c1ccc(N(C)C)cc1)c1ccccc1", "note": "(stereo not drawn)", "inhibition": "6.84%"}
{"smiles": "Cc1c(C(=O)Nc2ccc(F)cc2)c2ccccn2c1CCc1ccncc1", "inhibition": "19.6%"}
{"smiles": "N#CC(C#N)=C1C=C2C=C(N3CCOCC3)CCC2CC1", "note": "(stereo not drawn)", "inhibition": "-7.21%"}
{"smiles": "COc1cccc(-c2nc(N3CC(C)CC(C)C3)c3ccccc3n2)c1O", "note": "(stereo not drawn)", "inhibition": "28.2%"}
{"smiles": "CC(C)C(NS(=O)(=O)c1ccccc1)C(=O)OCc1cc([N+](=O)[O-])cc2c1OCOC2", "note": "(stereo not drawn)", "inhibition": "3.67%"}
